ClpP mod = qHTS Assay for Activators of ClpP; purified B. subtilis ClpP, FRET peptide cleavage, 20 min; Potency, µM (highest dose often 57.5 µM); hit rate 1.9% among 340,000; AID 651965, 2013; active = well fitted falling curve with a large enough effect; inconclusive = small, poorly fitted or top-dose-only effect; inactive = no such curve, though single readings can be large or run the other way; also: the source files actives as falling curves though it sought activators and does not explain the sign; nearly all actives have a fitted effect of over 65% in size
Target sequence (P80244 whole entry, looked up): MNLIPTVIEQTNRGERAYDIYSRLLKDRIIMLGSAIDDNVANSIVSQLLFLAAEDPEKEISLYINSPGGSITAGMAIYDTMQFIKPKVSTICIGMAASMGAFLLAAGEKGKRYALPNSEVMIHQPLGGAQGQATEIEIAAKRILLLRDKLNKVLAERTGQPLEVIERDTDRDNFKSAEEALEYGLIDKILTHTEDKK
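ClpP 10 microg/mL final, pH 8 Tris/KCl buffer with BSA, glycerol, Tween-20; compound pinned in; FRET-FV substrate; RT 20 min; Ex320/Em430; ΔFRET vs ADEP 5.8 microM, DMSO, no enzyme.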
TDP1 inh = qHTS Assay for Inhibitors of Tyrosyl-DNA Phosphodiesterase (TDP1); recombinant TDP1, AlphaScreen DNA substrate cleavage; Tyrosyl-DNA phosphodiesterase 1 (Homo sapiens), Q9NUW8; hit rate 0.28% among 350,000; Potency, µM (series often up to 130 µM), hits mostly inhibitors; also: nearly all actives have a fitted effect of over 40% in size
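AlphaScreen read-out: signal falls as enzyme removes the 3' tyrosine-FITC from a 5'-biotinylated DNA oligo (15 nM, 5 min, RT). Enzyme was E. coli-made recombinant Tdp1 at 1 nM, exposed to compound for 15 min beforehand; beads 10 ug/ml, 10 min.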
TDP1 cell noCPT = qHTS for Inhibitors of human tyrosyl-DNA phosphodiesterase 1 (TDP1): qHTS in cells in absence of CPT. DT40 Tdp1-/- hTDP1 cells, no CPT, ATP luminescence, 48 h. Potency, µM (series often up to 46.2 µM), most hits filed as inhibitors. hit rate 15% among 420,000; also: nearly all actives have a fitted effect of over 55% in size
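Cells were dispensed at 400 per well, compounds added by pin tool, plates incubated ≥48 hr at 37 °C, then CellTiter-Glo added for 30 min at room temperature before luminescence reading. Line: DT40 Tdp1-/- complemented with hTDP1; camptothecin omitted.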
TDP1 cell CPT = qHTS for Inhibitors of human tyrosyl-DNA phosphodiesterase 1 (TDP1): qHTS in cells in presence of CPT; chicken DT40 Tdp1-/-;hTDP1 cells + 20 nM CPT, ATP luminescence, 48 h; Potency, µM (doses to about 46.2 µM), actives largely listed as inhibitors; hit rate 12% among 420,000; also: nearly all actives have a fitted effect of over 55% in size
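Chicken DT40 Tdp1-/- cells stably complemented with human TDP1 were seeded at 400 cells/well in medium containing 20 nM camptothecin, exposed to pin-transferred compounds, and grown at 37 °C for at least 48 hr. Viability was read as ATP luminescence.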
Large screens that a line does not name were inactive; ! = not confirmed by another sample. The list is not random: actives were taken first. Their share in the collection is about 17%. Unless noted, calls follow the shape of the dose curve; as a rule, active = well fitted curve in the direction sought with a large enough effect; inconclusive = small, poorly fitted or top-dose-only effect, or another doubt; inactive = no such curve, though single readings can be large; an effect the other way counts as inactive or inconclusive.

Cc1cc(C)n(-c2nc3ccccc3nc2N2CCN(c3cccc(C(F)(F)F)c3)CC2)n1	TDP1 cell noCPT inconclusive, TDP1 cell CPT 18.4µM
CC1=CC(C)(C)N(C(=O)c2ccccc2)c2ccccc21	none
COc1ccc(C2=NN(C(=O)CN3CCCCC3)C(c3ccc(OC)cc3)C2)cc1 (centres undefined)	TDP1 cell noCPT inconclusive, TDP1 cell CPT 16.4µM
CCC(C)(C)C1CCc2[nH]nc(C(=O)NCCCNC(=O)OC(C)(C)C)c2C1 (centres undefined)	TDP1 cell noCPT 18.4µM, TDP1 cell CPT inconclusive
Cc1nc(NCc2cccnc2)c2c3c(sc2n1)CCCC3	TDP1 cell noCPT inconclusive, TDP1 cell CPT inconclusive (no result: ClpP mod)
COc1cccc(Oc2cnc(N)nc2-c2ccc(OC)cc2O)c1	TDP1 cell noCPT 2.31µM, TDP1 cell CPT 2.91µM
O=C(Nc1ccccc1C(F)(F)F)C1CCN(c2nnc(-n3cccc3)s2)CC1	TDP1 cell noCPT inconclusive, TDP1 cell CPT inconclusive
CCOC(=O)c1ccc(NC(=O)N2CCN(c3ccccn3)CC2)cc1	ClpP mod 22µM
Cc1cc(C2=NNC(=NC3CCCCC3)SC2)c(C)n1-c1c(C)n(C)n(-c2ccccc2)c1=O	TDP1 cell noCPT inconclusive
O=C(CCCc1nc(-c2ccc(Cl)cc2)no1)N1CCOCC1	TDP1 cell noCPT 16µM, TDP1 cell CPT 23µM
Cc1cc(C)nc(NC(=O)/C=C/c2ccc(Cl)cc2Cl)c1	TDP1 cell noCPT 13µM, TDP1 cell CPT inconclusive
CC(=O)c1cc(-c2ccc(F)cc2)n(CC(=O)NCc2cccs2)c1C	TDP1 cell noCPT inconclusive, TDP1 cell CPT inconclusive
C=CCc1ccc(OCc2ccc(C(=O)Nc3ccc(NC(C)=O)cc3)o2)c(OC)c1	TDP1 cell noCPT 16µM!, TDP1 cell CPT inconclusive
N=C1C(c2nc3ccccc3[nH]2)=C(O)CN1c1ccccc1	TDP1 cell noCPT 23µM, TDP1 cell CPT inconclusive
Fc1ccc(NC(=S)Nc2ccccc2OC(F)F)cc1Cl	TDP1 cell noCPT inconclusive, TDP1 cell CPT inconclusive
CC(=O)Nc1ccc(-c2ccnc3c2CC(C(=O)Nc2ccc(Cl)c(C(F)(F)F)c2)O3)cc1 (centres undefined)	TDP1 cell noCPT inconclusive, TDP1 cell CPT 20.6µM (no result: TDP1 inh)
O=C(Nc1cccc(Cl)c1)c1cc(S(=O)(=O)N2CCC3(CC2)OCCO3)ccc1F	TDP1 cell noCPT inconclusive, TDP1 cell CPT inconclusive
O=C(CC1C(=O)NCCN1Cc1ccoc1)NCCCn1ncc2ccccc21 (centres undefined)	none (no result: ClpP mod)
Cc1cc(C)c(OCCn2ccnc2)c(C)c1	TDP1 cell noCPT 5.2µM, TDP1 cell CPT 6.5µM (no result: TDP1 inh)
O=C(c1ccco1)N1N=C(c2ccc(Cl)cc2)CC1c1ccco1 (centres undefined)	TDP1 cell noCPT 9.2µM, TDP1 cell CPT 18µM
CCCNC(=O)Cn1cnc2sc(C(=O)N3CCN(Cc4ccc5c(c4)OCO5)CC3)c(C)c2c1=O	none (no result: ClpP mod)
COc1cc2sc3ccc(C#Cc4ccccn4)cc3c(=O)c2cc1OC	ClpP mod inconclusive, TDP1 cell noCPT inconclusive (no result: TDP1 inh)
COc1ccc(NC(=O)Nc2ccc3c(c2)CC(=O)N([C@H](C)CO)C[C@@H](C)[C@H](CN(C)C(=O)Nc2ccccc2)O3)cc1	none
N/C(=N\OC(=O)Nc1ccccc1)c1ncc([N+](=O)[O-])s1	TDP1 cell noCPT 8.2µM, TDP1 cell CPT 3.3µM (no result: ClpP mod, TDP1 inh)
O=C(C1CCN(CC2CC=CCC2)CC1)N(CCc1ccccc1)Cc1ccccc1 (centres undefined)	none
Cc1cc(C)nc(Sc2ncnc3sc4c(c23)CCC4)n1	ClpP mod 13µM, TDP1 cell noCPT inconclusive
Cc1nnc(N/N=C\c2ccc(-c3cccc(C(=O)O)c3)o2)n1N	TDP1 inh 50µM, TDP1 cell CPT inconclusive
CCOC(=O)c1ccccc1NC(=O)CN(c1cccc(C)c1C)S(=O)(=O)c1ccccc1	ClpP mod inconclusive, TDP1 cell noCPT 5.8µM, TDP1 cell CPT 7.3µM (no result: TDP1 inh)
Cc1ccc(S(=O)(=O)Nc2ccc(-c3cn4ccc(C)cc4n3)cc2)cc1	ClpP mod inconclusive, TDP1 cell noCPT 15µM, TDP1 cell CPT inconclusive
O=C(Nc1ccccc1C(=O)NC(Cc1ccccc1)C(=O)O)c1ccccc1 (centres undefined)	none (no result: ClpP mod)
Cc1ccc(CNC(=O)COC(=O)C2CC2)cc1	none
c1ccc(-c2ccc(-c3csc4ncnc(Sc5nnnn5-c5ccccc5)c34)cc2)cc1	TDP1 cell noCPT 6.31µM, TDP1 cell CPT 7.08µM (no result: TDP1 inh)
CC(=O)c1cc(-c2ccccc2)n(CC(=O)N2CCC(C)CC2)c1C	TDP1 cell noCPT 29µM, TDP1 cell CPT inconclusive
Cc1c(C(=O)NCc2cccnc2)oc2ccc(S(=O)(=O)N3CCCCC3)cc12	TDP1 cell noCPT 14µM, TDP1 cell CPT 10µM
Cc1ccc(-c2ccc(C(=O)Nc3cccc(F)c3)o2)c2ccccc12	TDP1 cell noCPT 21µM, TDP1 cell CPT inconclusive
CCc1ccc(CNC(=O)CSCc2cnn(-c3ccccc3)c2-n2cccc2)cc1	TDP1 cell noCPT inconclusive, TDP1 cell CPT inconclusive
c1ccc(CC[n+]2ccncc2)cc1	none (no result: TDP1 inh)
CCC(C)(C)n1nnnc1C(C(C)C)N(CCN1CCOCC1)Cc1cc2cccc(C)c2[nH]c1=O (centres undefined)	ClpP mod inconclusive, TDP1 cell CPT 18µM
CCCCC(=O)Nc1ccc(C(=O)NNC(=O)c2ccco2)cc1	none
CC(CCc1ccccc1)NC(=O)COC(=O)c1cccs1 (centres undefined)	none (no result: ClpP mod)
COc1ccc(C(=O)Nc2ccc(N3CCN(C(=O)c4ccccc4C)CC3)cc2)cc1	TDP1 cell noCPT 8.2µM, TDP1 cell CPT 8.2µM
CCOC(=O)C1(C)CCN1C(=O)c1cc(F)ccc1C (centres undefined)	TDP1 cell CPT inconclusive (no result: TDP1 inh)
CCOC(=O)c1cccc(NC(=O)c2cc3c(-c4cccc(OC)c4)nn(C)c3s2)c1	TDP1 cell noCPT 16.4µM, TDP1 cell CPT 16.4µM
COc1ccc(NC(=O)CCc2c(C)nc3c(c2C)c(=O)n(C)c(=O)n3C)c(OC)c1	TDP1 cell noCPT inconclusive
COc1cccc(C(=O)OCC(=O)NC23CC4CC(CC(C4)C2)C3)c1	none
CCCCOCCCNC(=O)C[C@@H]1C[C@@]2(C(=O)OCC)CCC=C2N(CCC2=CCCCC2)C1=O	TDP1 cell noCPT inconclusive, TDP1 cell CPT inconclusive (no result: TDP1 inh)
Cc1cc(C)c(C)c(S(=O)(=O)N2CCN(C(=O)c3ccccc3OCc3c(C)noc3C)CC2)c1C	TDP1 cell noCPT 18.4µM, TDP1 cell CPT inconclusive
O=C(/C=C/c1cccs1)N1CCN(Cc2ccc3c(c2)OCO3)CC1	ClpP mod inconclusive, TDP1 cell noCPT inconclusive
Cc1cc(C(=O)NNC(=O)c2ccc(Cl)cc2)c2ccccc2n1	none
